# According to PubChem BioAssay:
# Assay: reversal of MRP1-mediated doxorubicin resistance, pilot screen, H69AR cells, doxorubicin co-treatment (AID 601)
# Details: H69AR cells, CellTiter-Glo, 72 h; compound alone cytotoxicity; at 10 µM
row,SMILES,viability [%]
1,CC(=O)Nc1ccc(S(=O)(=O)N2CCN(C(C)CCc3ccccc3)CC2)cc1 (stereo not given),96.6
2,COc1ccc(NC(=O)Nc2cc(C)ccc2OC)cc1,93.6
3,O=C(CNS(=O)(=O)c1ccc(Br)s1)N1CCCC1,99.9
4,Cn1c(=N)n(CC(=O)O)c2ccccc21,96.2
5,CC(C)(C)Nc1nc(OCC(F)(F)F)nc(OCC(F)(F)F)n1,89.1
6,COc1cc(CC(=O)Nc2ncc(C)s2)cc(OC)c1OC,91.5
7,Cc1ccc(NC2=NC3(CCCCC3)N=C(N)N2)c(C)c1,102
8,C=CCSc1nnc(-c2ccccc2NC(C)=O)c(=O)[nH]1,93
9,CC1CCN(CCCNC(=O)c2cn(C)c3ccc(S(=O)(=O)N4CCCC4)cc3c2=O)CC1,91
10,C=CCOc1ccc(/C(O)=C2\C(=O)C(=O)N(CCOC)C2c2cccnc2)cc1 (stereo not given),103
11,Cc1cccc(C(=O)N2CCC(n3nnc4cc(F)ccc43)CC2)c1,86.4
12,CC(C)Oc1ccc(N2CC(C(=O)Nc3ccccc3F)CC2=O)cc1 (stereo not given),97.6
13,O=C(CSc1ncc(-c2ccc(F)cc2)[nH]1)N1CCCCC1,91.3
14,CCCNC(=O)Nc1ccccc1C(=O)Nc1ccc(OC)cc1,94.6
15,COc1ccccc1OCC(=O)NCC1CCCCC1,109
16,Cc1ccccc1NC(=O)CSc1nc(N)c(C#N)c(-c2cccs2)c1C#N,30.2
17,c1ccc(CCc2nc(-c3cccnc3)no2)cc1,92.9
18,COc1cc(NC2=CC(=O)CC(C)(C)C2)cc(OC)c1,96.8
19,Cc1ccccc1CN1CCN(CC(=O)NCc2ccccc2)C1=O,89.9
20,CCOC(=O)c1nnc(-c2ccccc2)o1,88.1
